A selection: hits, their analogues and other compounds. The true share with any hit is near 6.9%.
MCF10A rereplic = induces DNA re-replication in MCF 10a normal breast cells. MCF 10A DNA re-replication, Hoechst nuclear intensity, 48 h. AID 624296. Potency, µM (doses to about 46.1 µM), usual class: activators. actives 2.9% (n = 350,000); also: nearly all actives have a fitted effect of over 50% in size
Vif-A3G inh = inhibitors of Vif-APOBEC3G interaction; HeLa A3G-eYFP + Vif (tagged APOBEC3G with the HIV-1 protein that degrades it), YFP fluorescence, overnight; Potency, µM (titrated, usually from 46.1 µM), hits mostly inhibitors; actives 0.076% (n = 410,000); also: nearly all actives have a fitted effect of over 60% in size
Target sequence (Q9HC16 whole entry, looked up): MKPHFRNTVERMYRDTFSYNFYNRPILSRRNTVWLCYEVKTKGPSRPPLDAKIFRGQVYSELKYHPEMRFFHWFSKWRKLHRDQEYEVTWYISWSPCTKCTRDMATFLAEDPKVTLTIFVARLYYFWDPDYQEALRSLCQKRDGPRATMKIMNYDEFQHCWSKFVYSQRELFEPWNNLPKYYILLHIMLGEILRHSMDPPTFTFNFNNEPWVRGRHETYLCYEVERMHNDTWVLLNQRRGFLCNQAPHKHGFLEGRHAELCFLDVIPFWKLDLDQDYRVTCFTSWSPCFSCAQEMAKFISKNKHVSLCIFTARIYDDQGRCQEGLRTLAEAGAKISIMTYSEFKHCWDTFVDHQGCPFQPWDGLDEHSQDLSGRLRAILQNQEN
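HeLa cells stably expressing Vif and C-terminally eYFP-tagged A3G, seeded overnight at 37 deg C, then exposed to compound by pintool overnight at 37 deg C. Rise in yellow fluorescence (Ex 488/Em 500-530, Acumen) marks blocked Vif-driven A3G degradation.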
SW480 rereplic = induces DNA re-replication in SW480 colon adenocarcinoma cells; Potency, µM (highest dose often 46.1 µM), actives largely listed as activators; actives 1.8% (n = 340,000); SW480 DNA re-replication, Hoechst DNA content imaging, 48 h; also: nearly all actives have a fitted effect of over 55% in size
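DNA re-replication was detected as more nuclei of elevated Hoechst intensity after 48 hr exposure to compound (23 nL pinned per well of 250 cells).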
Giardia kill = kills Giardia lamblia. Giardia lamblia trophozoite viability. activity change, % at 7.66 µM, hits read low. actives 0.15% (n = 340,000). AID 540267; in the data active = activity change below about -80%; inconclusive = between about -30% and that limit;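 also: parasites exposed to compound for two days anaerobically before the ATP read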
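Compounds were tested on trophozoites seeded at 100 cells/well and held 48 hrs at 37 deg C anaerobically. An ATP-based luminescent kit measured the remaining live cells.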
IL-1B inflam inh = blocks inflammasome-driven IL-1 beta release; AID 743279; actives 4.7% (n = 360,000); THP-1 LPS/ATP IL-1B secretion, AlphaLISA, 16 h; active compounds read low; activity change, % at 57.5 µM; in the data active = activity change below about -50%; inconclusive = mostly about -30% to -49%
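Secreted IL-1B measured by AlphaLISA bead assay after 16 h compound exposure of THP-1 cells; compounds (final up to 57.5 uM) added 1 h before LPS (250 ng/mL) and ATP (1.25 mM) stimulation; lower signal means less secretion.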
Vif-APOBEC3F blk = Vif-A3F binding inhibition | HeLa A3F-eYFP + Vif (tagged APOBEC3F with the HIV-1 protein that degrades it), YFP fluorescence increase | Potency, µM (series often up to 46.1 µM) | actives 0.2% (n = 390,000) | AID 602313; also: nearly all actives have a fitted effect of over 65% in size
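HeLa cells stably expressing A3F-eYFP plus Vif, plated and incubated overnight at 37 deg C, then exposed to compounds overnight at 37 deg C. Blocked degradation read as raised yellow fluorescence (Ex 488/Em 500-530).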
Large screens that a line does not name were inactive. Unless noted, calls follow the shape of the dose curve; as a rule, active = well fitted curve in the direction sought with a large enough effect; inconclusive = small, poorly fitted or top-dose-only effect, or another doubt; inactive = no such curve, though single readings can be large; an effect the other way counts as inactive or inconclusive.

COc1ccc(CN2CC[C@H]3C=CC[C@@H](C(=O)NCc4cccnc4)[C@H]3C2=O)cc1OC	none (no result: MCF10A rereplic, SW480 rereplic, Giardia kill, IL-1B inflam inh, Vif-APOBEC3F blk)
CS(=O)(=O)c1nc([N+](=O)[O-])nn1CCCc1ccccc1	MCF10A rereplic 4.6µM, IL-1B inflam inh -103
CCOc1ccc(S(=O)(=O)Nc2cnc3ccccc3c2)cc1	none
CCOc1ccccc1C(=O)NCC(=O)N1CCN(Cc2ccc3c(c2)OCO3)CC1	IL-1B inflam inh -80
Cc1ccc2c(c1)-c1c(cnc3cc(-c4ccc(F)cc4)nn13)CO2	none (no result: MCF10A rereplic, SW480 rereplic, Giardia kill, IL-1B inflam inh)
Cc1ccc(/C=N/n2cc(-c3ccccc3)[nH]c2=S)s1	SW480 rereplic 18µM
COc1cc(OC)cc(-c2cc3cc4c(cc3cn2)OCO4)c1	MCF10A rereplic inconclusive, SW480 rereplic 2.6µM, Giardia kill inconclusive
Cc1oc(-c2cc(Cl)cc(Cl)c2)cc1C(=O)NCCc1ccccc1	MCF10A rereplic 15µM, IL-1B inflam inh inconclusive
CCOC(=O)/C=C(C)/C=C/C=C(C)/C=C/c1c(C)cc(OC)c(C)c1C	MCF10A rereplic 26.6µM (no result: Vif-A3G inh, Giardia kill, IL-1B inflam inh, Vif-APOBEC3F blk)
Cc1ccc2oc(C(=O)NCc3ccccc3)cc(=O)c2c1	none
CCCC(C(=O)NC1CCCC1)N(Cc1ccc(F)cc1)C(=O)c1snc(C(N)=O)c1N (centres undefined)	none
COc1ccc(-c2nc3ccc(NC(=O)COC(C)=O)cc3c(=O)n2Cc2ccccc2)cc1COc1ccc(NC(C)=O)cc1	none (no result: MCF10A rereplic, Vif-A3G inh, SW480 rereplic, IL-1B inflam inh, Vif-APOBEC3F blk)
COC(=O)c1c(N)n(-c2cc(Cl)cc(Cl)c2)c2nc3ccccc3nc12	none (no result: MCF10A rereplic, SW480 rereplic, Giardia kill, IL-1B inflam inh)
COc1ccc(C2=C(C)C(=NCCCN3CCN(c4cc(C)ccc4C)CC3)NS2(=O)=O)cc1	none (no result: MCF10A rereplic, SW480 rereplic, Giardia kill, IL-1B inflam inh)
CCC(C(=O)NC1CCCCC1)n1nc(C)c2c(C)n(-c3ccccc3)nc2c1=O (centres undefined)	IL-1B inflam inh -68.6
CC(=O)NCCNC(=O)c1ccc(-n2c(C)ccc2C)cc1	SW480 rereplic inconclusive, IL-1B inflam inh -75.7
CCc1ccc(/C=C/C(=O)C2C(=O)c3ccccc3C2=O)cc1	MCF10A rereplic inconclusive, SW480 rereplic inconclusive, Giardia kill -82, IL-1B inflam inh inconclusive
O=[N+]([O-])c1cccc(S(=O)(=O)N2CCN(c3nc(-c4cccs4)nc4ccccc34)CC2)c1	none (no result: MCF10A rereplic, SW480 rereplic, IL-1B inflam inh, Vif-APOBEC3F blk)
CS(=O)(=O)c1ccc(C(=O)OCC(=O)Nc2ccc(OC(F)(F)F)cc2)cc1[N+](=O)[O-]	none (no result: MCF10A rereplic, SW480 rereplic, IL-1B inflam inh, Vif-APOBEC3F blk)
COc1ccc(Cl)cc1NC(=O)CN(C)S(=O)(=O)c1ccc2c(c1)CCCN2C(C)=O	none (no result: MCF10A rereplic, SW480 rereplic, Giardia kill, IL-1B inflam inh)
O=C1C=C(c2ccc3[nH]ccc3c2)C[C@@H](c2ccc(F)cc2)C1	MCF10A rereplic 21µM
COc1cc2nc(NC(=O)c3ccc(S(=O)(=O)N4CCc5ccccc54)cc3)sc2cc1OC	none (no result: MCF10A rereplic, SW480 rereplic, Giardia kill, IL-1B inflam inh)
NC(=S)NN=C1c2ccccc2-c2cc(Br)ccc21	none
COc1cc(C(=O)NCCCN2CCCC2=O)ccc1OCc1ccc(Cl)cc1Cl	IL-1B inflam inh -52
COc1ccc([C@@H]2C[C@H]3CN(c4ccccc4)C(=O)[C@]34CCCN24)c(OC)c1OC	none
O=C(COc1ccc(Cl)cc1)N1CCN(C(=O)c2cccs2)CC1	IL-1B inflam inh -73
CC(Oc1ccccc1Cl)C(=O)/C=C/N(C)C (centres undefined)	MCF10A rereplic 18µM
Cc1cccc(CN(C)CCc2ccccn2)c1	none
COc1ccc(C(=O)N2CCN(C(=O)C3COc4ccccc4O3)CC2)cc1OC (centres undefined)	none
OC1(C#CCCN2CCCCC2)c2ccccc2-c2ccccc21	none
CCCNC(=O)CSc1nc(COc2ccccc2)nc2ccccc12	IL-1B inflam inh -66.6
COc1ccc(CN(C)C(=O)C(Cc2ccccc2)NC(=O)c2ccccc2)cc1F (centres undefined)	MCF10A rereplic inconclusive, SW480 rereplic inconclusive
CCOCCCNC(=S)Nc1ccc2nc3n(c(=O)c2c1)CCCCC3	IL-1B inflam inh -64
CCc1cc2c3c(c1)C1(C(=O)N3C(C)(C)C=C2C)C(C#N)=C(N)Oc2[nH]c(=O)[nH]c(=O)c21 (centres undefined)	MCF10A rereplic inconclusive, SW480 rereplic 4.1µM
